Compound activity as filed in PubChem.
MEKK2 mut-MEK5: signal of MEK5 binding to mutant human MEKK2 PB1 domain. bead flow cytometry, Alexa488-MEK5 binding to MEKK2 mutant. percent response, % at 10 µM. hit rate 0.35% among 290,000. AID 1530; in the data active = percent response above about 24%, passing the limit was not always enough
TMEM16A act: activators or potentiators of mouse TMEM16A chloride channel. Q8BHY3. hit rate 0.3% among 340,000. HEK293 TMEM16A/YFP-H148Q/I152L, iodide quench fluorescence; stronger effect = lower value. B-score at 10 µM;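 active = fluorescence-ratio B-score plate-corrected deviation score at least 3 library SD below zero, with starting fluorescence score within 5 deviations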;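 note: channel opened by trigger with iodide after compound preincubation; score built on the fluorescence ratio of max minus min over baseline; more negative score means more quench and so TMEM16A activation or potentiation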
MEKK2wt PB1 HTS: raises or lowers MEK5 binding to wildtype human MEKK2 PB1 domain; binding response (% of control), % at 10 µM; AID 1531; bead flow cytometry, Alexa488-MEK5 binding to MEKK2 WT; actives lie on both sides; Q9Y2U5; hit rate 1.1% among 290,000; in the data active = binding response below about 67% or above about 130%
NTR1 agonist: NTR1 (human) agonism. P30989. NTR1-U2OS beta-arrestin-GFP spot imaging, agonist mode. activation, % at 20 µM. hit rate 0.17% among 330,000. AID 493036;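 active = activation at or above 40% of the spot to cytoplasm intensity ratio, with at least 20 cells analyzed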;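 note: 0% = DMSO without peptide and 100% = 100 nM NTR1 peptide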
ANO1 block: mouse TMEM16A channel inhibition, primary screen | AID 588511 | HEK293 TMEM16A/YFP iodide influx fluorescence, ionomycin | hit rate 1.2% among 310,000 | normalized B-score (activity score, 25-100; higher = stronger inhibition) at 10 µM | Q8BHY3;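 active = ratio plate-corrected score three or more library SD toward inhibition, starting fluorescence score within five deviations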;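 note: score derived from kinetic fluorescence span divided by baseline fluorescence per well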
MEKK3 PB1 HTS: raises or lowers MEK5 binding to the human MEKK3 PB1 domain; binding response (% of control), % at 10 µM; Q99759; AID 1529; bead-based flow cytometry, Alexa488-MEK5 binding to MEKK3; actives lie on both sides; 0 = blocked by unlabeled MEK5, 100 = vehicle; hit rate 1.4% among 290,000;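 active = binding response more than 3 SD above or below the average of its plate-row segment, actives on both sides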;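 note: Alexa488 bead fluorescence after subtracting the streptavidin-only scavenger bead signal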
TMEM16A reconf: re-confirmation of mouse TMEM16A chloride channel inhibitors. shares compounds with ANO1 block. inhibition, % at 10 µM. HEK293 TMEM16A/YFP-H148Q, iodide quench fluorescence; ionomycin added to raise cell calcium. AID 652189. hit rate 39% among 2,300;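 active = mean duplicate percent inhibition, scaled so buffer wells are 0 and the reference blocker 100, over three buffer SD above buffer mean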
TMEM16A Ca cntr: counter-screen for TMEM16A inhibitors: effect on calcium mobilization | calcium response (% of ionomycin), % at 10 µM | shares compounds with ANO1 block | TMEM16A/YFP HEK293, Fluo4 calcium mobilization | hit rate 2% among 2,300;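 active = duplicate-averaged calcium signal over 20% of the ionomycin maximum, relative to buffer baseline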;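 note: each well's signal is peak minus trough fluorescence divided by its pre-addition baseline; 0% = buffer wells and 100% = ionomycin wells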
Parental YFP cnt: counter-screen for TMEM16A inhibitors: effect in parental YFP-HEK293 cells; iodide YFP quench, ionomycin; shares compounds with ANO1 block; 2,300 tested, under 10 active; YFP ratio F(max-min)/F0 at 10 µM;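 active = yellow fluorescent protein signal ratio exceeding the buffer control mean by over 5 SD of those controls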;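 note: ratio is mean of duplicate wells from kinetic YFP trace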
ClC-1 rat inh: selectivity of TMEM16A inhibitors: inhibition of rat ClC-1 chloride channel; CHO ClC-1-YFP, iodide influx fluorescence quench; iodide control reads 0, buffer control 100; ratio percent, % at 10 µM; 2,300 tested, under 10 active; AID 652236; shares compounds with ANO1 block;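 active = duplicate-mean ratio percent above the mean of iodide-only control wells, which defines zero, plus 5 of their SD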;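 note: higher percent means stronger block of ClC-1 iodide influx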
Target sequence (P35524 whole entry, looked up): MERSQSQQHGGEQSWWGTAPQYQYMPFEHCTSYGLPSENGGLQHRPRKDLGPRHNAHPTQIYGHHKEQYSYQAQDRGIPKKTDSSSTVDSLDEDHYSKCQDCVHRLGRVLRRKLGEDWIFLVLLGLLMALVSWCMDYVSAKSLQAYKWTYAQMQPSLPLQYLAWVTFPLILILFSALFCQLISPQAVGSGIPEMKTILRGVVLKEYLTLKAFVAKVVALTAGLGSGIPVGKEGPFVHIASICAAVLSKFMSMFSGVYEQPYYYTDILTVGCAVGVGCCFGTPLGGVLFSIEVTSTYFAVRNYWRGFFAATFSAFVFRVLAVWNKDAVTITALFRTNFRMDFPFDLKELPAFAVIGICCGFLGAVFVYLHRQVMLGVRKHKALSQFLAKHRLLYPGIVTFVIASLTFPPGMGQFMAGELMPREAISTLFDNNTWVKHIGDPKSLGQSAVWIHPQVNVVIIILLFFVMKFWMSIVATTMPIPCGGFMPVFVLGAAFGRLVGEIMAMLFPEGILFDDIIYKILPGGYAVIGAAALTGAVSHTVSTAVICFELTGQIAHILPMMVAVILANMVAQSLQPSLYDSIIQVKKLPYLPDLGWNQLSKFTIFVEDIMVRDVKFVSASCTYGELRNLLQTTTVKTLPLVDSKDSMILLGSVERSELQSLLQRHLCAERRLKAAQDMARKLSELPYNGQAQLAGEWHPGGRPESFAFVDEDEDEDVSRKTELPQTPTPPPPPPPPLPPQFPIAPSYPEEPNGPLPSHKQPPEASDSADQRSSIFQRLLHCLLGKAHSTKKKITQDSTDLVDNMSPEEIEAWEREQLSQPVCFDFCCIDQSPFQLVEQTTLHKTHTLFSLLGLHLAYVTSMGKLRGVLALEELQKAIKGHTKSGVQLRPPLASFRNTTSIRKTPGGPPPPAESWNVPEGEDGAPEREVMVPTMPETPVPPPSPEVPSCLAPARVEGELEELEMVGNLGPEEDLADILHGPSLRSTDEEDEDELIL
* hit, by the source's call; i = inactive; nt = no result shown. Only some compounds are listed: those with a hit (about 3.4% of all), similar ones and a draw of the others.

SMILES | MEKK2 mut-MEK5 | TMEM16A act | MEKK2wt PB1 HTS | NTR1 agonist | ANO1 block | MEKK3 PB1 HTS | TMEM16A reconf | TMEM16A Ca cntr | Parental YFP cnt | ClC-1 rat inh
CCCCSc1oc(-c2ccco2)nc1S(=O)(=O)c1ccccc1 | 4 | i | 107 | 10 | 25* | 103 | i | i | -0.74 | -9
CC1CC(C)CN(c2cc(=O)n(Cc3ccc(F)cc3)c(=O)[nH]2)C1 (stereo unspecified) | 3 | i | 102 | 0 | 100* | 104 | i | i | -1 | -5
Cc1ccc(C(=O)NNC(=O)c2ccc3ccccc3c2O)cc1 | 9 | i | 110 | 0 | i | 106 | nt | nt | nt | nt
COc1ccc(C2(O)CCN(CC(=O)Nc3nc(-c4ccccc4)cs3)CC2)cc1 | 0 | i | 111 | 17 | 25* | 103 | 36%* | i | -0.81 | -29
O=C(Nc1ccc(Br)cc1)C1CC(O)CN1C(=O)Oc1ccccc1 (stereo unspecified) | 2 | i | 101 | 0 | i | 99 | nt | nt | nt | nt
O=C(Nc1nc(-c2ccc(-c3ccccc3)cc2)cs1)C1CCCO1 (stereo unspecified) | 1 | i | 103 | 1 | 100* | 102 | i | i | -0.9 | -21
O=C(CN(C(=O)C1CSC(=O)C1)c1ccc(F)cc1)NCc1ccc2c(c1)OCO2 (stereo unspecified) | 3 | i | 101 | -2 | i | 102 | nt | nt | nt | nt
COC(=O)Cc1c(O)ccn(Cc2ccc(OC)c(OC)c2)c1=O | -2 | i | 97 | 0 | i | 98 | nt | nt | nt | nt
CCN(CC)S(=O)(=O)c1cccc(NC(=O)CSc2nc3ccccc3[nH]2)c1 | -5 | i | 102 | 1 | 100* | 104 | 16%* | i | -0.95 | -12
Cc1cc(Cl)ccc1OCC(=O)N(Cc1ccco1)c1c(N)n(Cc2ccccc2)c(=O)[nH]c1=O | nt | i | nt | nt | nt | nt | nt | nt | nt | nt
N#Cc1c2n(c(=S)n(-c3ccccc3)c1=O)CCCCC2 | -7 | i | 94 | 2 | i | 98 | nt | nt | nt | nt
CCn1c(CSc2nc3ccccc3s2)nc2ccccc21 | -3 | i | 97 | 12 | 100* | 100 | 43%* | i | -0.86 | -8
Nc1c(C(=O)NCCc2ccccc2)nnn1Cc1ccccc1 | 0 | i | 102 | 2 | i | 99 | i | i | -0.8 | -4
O=C(O)c1ccc(N2C(=O)Nc3ccccc3N2O)cc1 | 4 | i | 104 | 2 | i | 104 | nt | nt | nt | nt
O=C(COC(=O)c1cc([N+](=O)[O-])ccc1N1CCOCC1)NC1CCS(=O)(=O)C1 (stereo unspecified) | nt | i | nt | 0 | i | nt | nt | nt | nt | nt
N#C/C(=N\Nc1cccc(C(F)(F)F)c1)C(=O)c1ccsc1 | -18 | i | 86 | 5 | 25* | 90 | 38%* | i | -1.1 | -19
CCc1ccc(N2C(=O)CC(Cn3nc(C)cc3C)C2=O)cc1 (stereo unspecified) | 5 | i | 98 | 4 | i | 103 | nt | nt | nt | nt
O=C(OCCn1c(=S)sc2ccccc21)c1ccccc1 | nt | i | nt | nt | nt | nt | nt | nt | nt | nt
O=C1C(SCCO)=C(SCCO)C(=O)c2ccccc21 | nt | i | nt | -1 | 100* | nt | 40%* | i | -0.91 | -34
COc1cccc2cc(C(=O)NCc3ccc(Cl)cc3)c(=O)oc12 | 0 | i | 98 | 2 | i | 99 | nt | nt | nt | nt
Fc1ccc(NCc2cccnc2)cc1 | 5 | i | 99 | 1 | 100* | 110 | i | i | -1.2 | -2
Cc1ccc(NCC(=O)Nc2cccc(F)c2)cc1S(=O)(=O)N1CCCCCC1 | 4 | i | 103 | 1 | 100* | 102 | 34%* | i | -0.94 | -12
CCCS(=O)(=O)N1CCC(C(=O)NCCCOC)CC1 | 1 | i | 103 | 0 | 100* | 102 | i | i | -0.92 | -2
Cc1nc2ccccc2n1CC(O)COc1ccccc1Cl (stereo unspecified) | -2 | i | 96 | -1 | 25* | 96 | i | i | -0.99 | -13
CC1C(=O)Nc2ccccc2N1C(=O)c1ccccc1 (stereo unspecified) | -14 | i | 82 | 0 | i | 93 | nt | nt | nt | nt
SMILES | MEKK2 mut-MEK5 | TMEM16A act | MEKK2wt PB1 HTS | NTR1 agonist | ANO1 block | MEKK3 PB1 HTS | TMEM16A reconf | TMEM16A Ca cntr | Parental YFP cnt | ClC-1 rat inh
CCCOc1ccccc1C1CC(=O)Nc2cc3c(cc21)OCCO3 (stereo unspecified) | nt | i | nt | 6 | 100* | nt | 26%* | i | -0.88 | -17
Cc1cc(C(=O)OC(C)C(=O)Nc2nc(-c3ccccc3)cs2)c(C)o1 (stereo unspecified) | -3 | i | 92 | 1 | 25* | 95 | i | i | -0.94 | -12
Cc1ccc(C(=O)Nc2ccc(C)c(S(=O)(=O)Nc3ccccc3Cl)c2)s1 | 2 | i | 105 | 0 | 100* | 104 | i | i | -0.22 | 18
Cc1cc(C(=O)N/N=C/c2ccc([N+](=O)[O-])o2)c(C)o1 | -22 | i | 87 | 0 | i | 85 | nt | nt | nt | nt
CCOC(=O)c1sc(NC(=O)CCN2C(=O)C3CCCCC3C2=O)cc1C (stereo unspecified) | nt | i | nt | -1 | nt | nt | nt | nt | nt | nt
Cc1ccc(CNS(=O)(=O)c2ccc3c(c2)n(C)c(=O)n3C)cc1 | 3 | i | 104 | 0 | i | 102 | nt | nt | nt | nt
COc1ccc(CC(=O)OCC(=O)Nc2cccc(Cl)c2)cc1 | -4 | i | 94 | 1 | i | 102 | nt | nt | nt | nt
O=C(CN1CCN(c2nc(-c3ccc(Cl)cc3)cs2)CC1)NCc1ccco1 | 3 | nt | 101 | 8 | 25* | 102 | i | 20%* | -0.95 | 4
COc1cc2c(cc1NC(=O)CCCCCN1C(=O)CCC1=O)oc1ccccc12 | 4 | i | 105 | 0 | 25* | 102 | i | i | -1.2 | -8
